Measured values reported in PubChem BioAssay (Tox21).
Records with an inconclusive call do not appear. A call without a number means that no potency is given here. The source made the active and inactive calls. Calls follow the shape of the dose curve; as a rule, active = well fitted cell-killing curve with a large enough effect in the repeat runs; inconclusive = weak or mixed curves, or effect the other way; inactive = flat fitted curve, though single readings scatter.

Test: cAMP Responsive Elements (CRE) small molecule antagonists, cell-based qHTS assay: qHTS cell viability counter screen (AID 2060913); also: nearly all actives have a fitted effect of over 40% in size
Conditions: CRE-bla HEK293T viability, CellTiter-Glo luminescence, 5 h; series mostly up to 92.4 µM
Method in brief: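 CRE-bla HEK293T cells were seeded in assay medium with 10% dialyzed FBS, incubated 18 hrs at 37 C, then exposed to compounds plus 0.25 uM final NKH477 for 3 hrs. Viability was read by CellTiter-Glo luminescence after 30 min, in the same wells.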
Potency is read from the fitted curve at half-maximal effect.

SMILES	Potency
C=CC(=O)OCCCCO	inactive
CC(C)[C@@H](Nc1ccc(C(F)(F)F)cc1Cl)C(=O)OC(C#N)c1cccc(Oc2ccccc2)c1 (stereo partly specified)	inactive
CCOC(=O)Nc1cccc(OC(=O)Nc2ccccc2)c1	inactive
CCCCn1cc[n+](C)c1	inactive
COc1ccc([N+](=O)[O-])cc1O	inactive
O=C(O)c1ccccc1C(=O)Nc1cccc2ccccc12	inactive
Cc1c(F)c(F)c(COC(=O)C2C(/C=C(\Cl)C(F)(F)F)C2(C)C)c(F)c1F (stereo unspecified)	inactive
CCOP(=O)(OCC)Oc1ccc([N+](=O)[O-])cc1	inactive
O=C1C2(Cl)C3(Cl)C4(Cl)C(Cl)(Cl)C5(Cl)C3(Cl)C1(Cl)C5(Cl)C24Cl (stereo unspecified)	60.1 µM (active)
ClCCOCOCCCl	inactive
CCOP(=O)(SC(C)CC)N1CCSC1=O (stereo unspecified)	inactive
O=C(O)C(Cl)Br (stereo unspecified)	inactive
Nc1nc(N)nc(NC2CC2)n1	inactive
CNC(=O)Oc1ccccc1C1OCCO1	inactive
CNCC(=O)c1ccc(O)c(O)c1	inactive
[Cl][Sn]([c]1ccccc1)([c]1ccccc1)[c]1ccccc1	2.59 µM (active)
N#Cc1nn(-c2c(Cl)cc(C(F)(F)F)cc2Cl)c(N)c1S(=O)C(F)(F)F (stereo unspecified)	inactive
CC(=O)c1cc2c(cc1C)C(C)(C)C(C)CC2(C)C (stereo unspecified)	inactive
O=C(OC1CCCCC1)c1ccccc1C(=O)OC1CCCCC1	inactive
CCN1CCC2(CC1)COc1cc3c(cc12)N(C(=O)c1ccc(-c2ccc(-c4nnc(C)o4)cc2C)cc1)CC3	56.4 µM (active)
CC1COC2(c3ccccc3Cl)c3cc(Cl)ccc3NC(=O)CN12 (stereo unspecified)	inactive
